Measured values published in PubChem BioAssay AID1159580 (chemical genetic matrix, 2015).
Where “and” joins values, the source holds several entries; their conditions need not be identical. Equal values may be shown once. Out of some 5,500 compounds screened, about 2,000 (36%) were called active. Another 18% or so got no clear call; they are omitted. Cut-off read from the data, not from the text of the source: active = normalized growth mostly below about 0.91 (no sharp cut-off); inconclusive = no clear call, values can overlap the other calls; inactive = mostly above about 0.92. Some of the results follow.

Experiment: chemical genetic growth profiling, strain panel (AID 1159580);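 note: tested at 20 µM; growth read once vehicle control cultures reached saturation at 30 °C; 1 = growth at the plate median or of vehicle wells; lower values mean less growth of the strain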
Details: S. cerevisiae deletion strains, growth OD

Measured: normalized growth

CCCCCCOc1ccccc1C(N)=O
inactive: locus YAL021C, strain ccr4, active compounds read low 1.04 | locus YAL030W, strain snc1, active compounds read low 0.939 | locus YBR231C, strain swc5, active compounds read low 0.922 | locus YBR279W, strain paf1, active compounds read low 0.934 | locus YCR088W, strain abp1, active compounds read low 0.94 | locus YDL005C, strain med2, active compounds read low 0.964 | locus YDL040C, strain nat1, active compounds read low 0.948 | locus YDR001C, strain nth1, active compounds read low 0.949 | locus YDR069C, strain doa4, active compounds read low 0.989 | locus YDR195W, strain ref2 1.05 | locus YDR334W, strain swr1, active compounds read low 0.959 | locus YDR335W, strain msn5, active compounds read low 0.956 | locus YEL037C, strain rad23, active compounds read low 0.943 | locus YEL061C, strain CIN8 (second series), active compounds read low 0.935 | locus YER016W, strain bim1, active compounds read low 0.928 | locus YER111C, strain swi4, active compounds read low 0.941 | locus YFR010W, strain ubp6, active compounds read low 0.985 | locus YGL167C, strain pmr1, active compounds read low 0.92 | locus YGL173C, strain kem1, active compounds read low 0.939 | locus YGL227W, strain vid30, active compounds read low 0.947 | locus YHR013C, strain ard1, active compounds read low 0.916 | locus YHR027C, strain rpn1, active compounds read low 0.945 | locus YHR079C, strain IRE1, active compounds read low 0.924 | locus YJL092W, strain hpr5, active compounds read low 0.919 | locus YJL115W, strain asf1, active compounds read low 0.96 | locus YJL154C, strain vps35, active compounds read low 0.959
active: locus YAL013W, strain DEP1, active compounds read low 0.662 | locus YAL026C, strain drs2, active compounds read low 0.75 | locus YBL061C, strain skt5, active compounds read low 0.893 | locus YBR009C, strain hhf1, active compounds read low 0.862 | locus YBR021W, strain FUR4, active compounds read low 0.84 | locus YBR023C, strain chs3, active compounds read low 0.81 | locus YBR171W, strain sec66, active compounds read low 0.857 | locus YBR229C, strain ROT2, active compounds read low 0.86 | locus YCL011C, strain gbp2, active compounds read low 0.897 | locus YCL016C, strain dcc1, active compounds read low 0.874 | locus YCL029C, strain bik1, active compounds read low 0.38 | locus YCL069W, strain vba3, active compounds read low 0.849 | locus YDL035C, strain GPR1, active compounds read low 0.553 | locus YDL074C, strain BRE1, active compounds read low 0.443 | locus YDL101C, strain DUN1, active compounds read low 0.505 | locus YDL134C, strain PPH21, active compounds read low 0.513 | locus YDL185W, strain tfp1, active compounds read low 0.636 | locus YDL192W, strain arf1, active compounds read low 0.654 | locus YDR101C, strain arx1, active compounds read low 0.655 | locus YDR137W, strain rgp1, active compounds read low 1.39 [resistant] | locus YDR150W, strain NUM1, active compounds read low 0.744 | locus YDR159W, strain sac3, active compounds read low 0.784 | locus YDR162C, strain NBP2, active compounds read low 0.338 | locus YDR297W, strain sur2, active compounds read low 0.914 | locus YDR318W, strain mcm21, active compounds read low 0.41 | locus YDR388W, active compounds read low 0.71 | locus YDR392W, strain spt3, active compounds read low 0.335 | locus YDR502C, strain sam2, active compounds read low 0.546 | locus YEL003W, strain gim4, active compounds read low 0.867 | locus YEL061C, strain CIN8, active compounds read low 0.449 | locus YER015W, strain faa2, active compounds read low 0.892 | locus YER110C, active compounds read low 0.544 | locus YER155C, strain BEM2 (second series), active compounds read low 0.249 | locus YER155C, strain BEM2, active compounds read low 0.304 | locus YER167W, strain BCK2, active compounds read low 0.367 | locus YGL078C, strain dbp3, active compounds read low 0.864 | locus YGL086W, strain mad1, active compounds read low 0.439 | locus YGL240W, strain doc1, active compounds read low 0.789 | locus YGL248W, strain PDE1, active compounds read low 0.612 | locus YGL253W, strain hxk2, active compounds read low 0.824 | locus YGR135W, strain pre9, active compounds read low 0.533 | locus YGR229C, strain SMI1, active compounds read low 0.144 | locus YGR252W, strain gcn5, active compounds read low 0.446 | locus YHR030C, strain SLT2, active compounds read low 0.0615 and 0.831 | locus YHR079C, strain IRE1 (second series), active compounds read low 0.646 | locus YHR094C, strain hxt1, active compounds read low 0.765 | locus YHR129C, strain ARP1, active compounds read low 0.474 | locus YHR142W, strain chs7, active compounds read low 0.692 | locus YHR200W, strain rpn10, active compounds read low 0.804 | locus YIL066C, strain RNR3, active compounds read low 0.188 | locus YIL073C, strain SPO22, active compounds read low 0.535 | locus YIL125W, strain kgd1, active compounds read low 0.796 | locus YIR030C, strain dcg1, active compounds read low 0.615 | locus YJL095W, strain BCK1 (second series), active compounds read low 0.704 | locus YJL095W, strain BCK1, active compounds read low 0.0726 and 0.863 | locus YJL129C, strain trk1, active compounds read low 0.755 | locus YJL134W, strain LCB3, active compounds read low 0.868 | locus YJL164C, strain tpk1, active compounds read low 0.863 | locus YJL166W, strain qcr8, active compounds read low 0.822 | locus YJL168C, strain set2, active compounds read low 0.826 | locus YJL187C, strain SWE1 (second series), active compounds read low 0.612 | locus YJL187C, strain SWE1, active compounds read low 0.917
